Out of some 5,500 compounds screened, about 2,000 (36%) were called active. Inconclusive results (about 18%) are left out. Cut-off read from the data, not from the text of the source: active = normalized growth mostly below about 0.91 (no sharp cut-off); inconclusive = no clear call, values can overlap the other calls; inactive = mostly above about 0.92. The list shows a part of the results.
Assay: chemical genetic growth profiling, strain panel (AID 1159580);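 note: tested at 20 µM; growth read once vehicle control cultures reached saturation at 30 °C; 1 = growth at the plate median or of vehicle wells; lower values mean less growth of the strain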
Conditions: growth OD
[1] = S. cerevisiae deletion strains, locus YAL013W, strain DEP1, stronger effect = lower value
[2] = S. cerevisiae deletion strains, locus YBR229C, strain ROT2, stronger effect = lower value
[3] = S. cerevisiae deletion strains, locus YDL101C, strain DUN1, stronger effect = lower value
[4] = S. cerevisiae deletion strains, locus YDR150W, strain NUM1, stronger effect = lower value
[5] = S. cerevisiae deletion strains, locus YEL061C, strain CIN8, stronger effect = lower value
[6] = S. cerevisiae deletion strains, locus YGR078C, strain PAC10, stronger effect = lower value
[7] = S. cerevisiae deletion strains, locus YHR030C, strain SLT2, stronger effect = lower value
[8] = S. cerevisiae deletion strains, locus YHR087W, strain rtc3, stronger effect = lower value
[9] = S. cerevisiae deletion strains, locus YJL187C, strain SWE1, stronger effect = lower value
[10] = S. cerevisiae deletion strains, locus YJR043C, strain POL32, stronger effect = lower value
[11] = S. cerevisiae deletion strains, locus YJR075W, strain HOC1, stronger effect = lower value
[12] = S. cerevisiae deletion strains, locus YLR039C, strain RIC1, stronger effect = lower value
[13] = S. cerevisiae deletion strains, locus YLR058C, strain SHM2 (second series), stronger effect = lower value
[14] = S. cerevisiae deletion strains, locus YLR085C, strain ARP6, stronger effect = lower value
[15] = S. cerevisiae deletion strains, locus YLR262C, strain YPT6, stronger effect = lower value
[16] = S. cerevisiae deletion strains, locus YML094W, strain GIM5, stronger effect = lower value
[17] = S. cerevisiae deletion strains, locus YMR219W, strain ESC1, stronger effect = lower value
[18] = S. cerevisiae deletion strains, locus YMR263W, strain SAP30, stronger effect = lower value
[19] = S. cerevisiae deletion strains, locus YMR307W, strain GAS1, stronger effect = lower value
[20] = S. cerevisiae deletion strains, locus YNL153C, strain GIM3, stronger effect = lower value
[21] = S. cerevisiae deletion strains, locus YNL298W, strain CLA4 (second series), stronger effect = lower value
[22] = S. cerevisiae deletion strains, locus YNL322C, strain KRE1, stronger effect = lower value
[23] = S. cerevisiae deletion strains, locus YNR030W, strain Alg12, stronger effect = lower value
[24] = S. cerevisiae deletion strains, locus YPL055C, strain LGE1, stronger effect = lower value
[25] = S. cerevisiae deletion strains, locus YPL241C, strain CIN2, stronger effect = lower value
[26] = S. cerevisiae deletion strains, locus YPR135W, strain CTF4, stronger effect = lower value
[27] = S. cerevisiae strains, strain wild type, stronger effect = lower value
[28] = S. cerevisiae deletion strains, locus YGR229C, strain SMI1, stronger effect = lower value
[29] = S. cerevisiae deletion strains, locus YKL190W, strain CNB1, stronger effect = lower value
[30] = S. cerevisiae deletion strains, locus YOL006C, strain TOP1, stronger effect = lower value

Measured: normalized growth

COc1cccc(Nc2nc3ccccc3s2)c1
active: [1] 0.728 | [2] 0.709 | [3] 0.724 | [5] 0.533 | [6] 0.827 | [7] 0.112 | [8] 0.688 | [9] 0.682 | [10] 0.856 | [11] 0.711 | [12] 0.163 | [13] 0.914 | [14] 0.138 | [15] 0.187 | [16] 0.66 | [17] 0.804 | [18] 0.795 | [19] 0.208 | [20] 0.799 | [21] 0.421 | [22] 0.943 | [23] 0.575 | [24] 0.548 | [25] 0.485 | [26] 0.264 | [27] 0.598
inactive: [4] 0.877

c1cc(CN2CCCCC2)cc(OCCCNc2nc3ccccc3s2)c1
inactive: [1] 1 | S. cerevisiae deletion strains, locus YAL040C, strain CLN3, stronger effect = lower value 0.908 | S. cerevisiae deletion strains, locus YCL061C, strain MRC1 (second series), stronger effect = lower value 1.01 | [4] 1.02 | S. cerevisiae deletion strains, locus YDR363W, strain ESC2, stronger effect = lower value 0.997 | S. cerevisiae deletion strains, locus YER002W, strain NOP16, stronger effect = lower value 0.936 | [18] 1.01 | [19] 1.01 | S. cerevisiae deletion strains, locus YNL197C, strain WHI3, stronger effect = lower value 1.04 | S. cerevisiae deletion strains, locus YNL224C, strain SQS1, stronger effect = lower value 1.06 | [22] 0.992 | S. cerevisiae deletion strains, locus YOR083W, strain WHI5 (second series), stronger effect = lower value 1.03

COc1cccc(NC(N)=S)c1
inactive: [1] 1.02 | [2] 1.01 | [3] 1.02 | [4] 0.992 | [5] 1.01 | [6] 1.01 | [28] 0.993 | [7] 1.08 | [8] 0.997 | [9] 1.01 | [10] 1.01 | [11] 0.991 | [29] 0.985 | [12] 1.03 | [13] 1.03 | [14] 1.02 | [15] 1.05 | [16] 1 | [17] 1.01 | [18] 1.01 | [20] 0.998 | [21] 1.03 | [22] 0.995 | [23] 1.01 | [30] 1.05 | [24] 0.984 | [25] 0.964 | [26] 1.12 | [27] 0.993

O=C(COC(=O)c1ccccc1C(=O)c1ccccc1)c1ccccc1
inactive: [1] 0.984 | [2] 0.988 | [3] 0.97 | [4] 0.969 | [5] 0.989 | [6] 0.98 | [28] 0.993 | [7] 0.861 | [8] 0.98 | [10] 0.979 | [11] 0.957 | [29] 0.998 | [12] 0.912 | [13] 0.984 | [14] 0.936 | [15] 0.933 | [16] 0.99 | [17] 0.978 | [18] 0.902 | [20] 0.99 | [21] 0.971 | [22] 0.989 | [23] 0.975 | [24] 0.979 | [25] 0.95 | [26] 0.868 | [27] 1

COc1cccc(NC(=O)NC2Cc3ccccc3C2)c1
inactive: [1] 0.975 | [2] 0.998 | [3] 0.991 | S. cerevisiae deletion strains, locus YDL134C, strain PPH21, stronger effect = lower value 0.989 | [4] 0.867 | [5] 1 | [6] 0.989 | [7] 0.929 | [8] 1 | [9] 0.998 | [10] 0.982 | [11] 0.996 | [29] 0.996 | [12] 0.996 | [13] 0.992 | [14] 0.952 | [15] 0.96 | [16] 0.992 | [17] 0.99 | [18] 0.927 | [19] 0.999 | [20] 0.994 | [21] 0.973 | [22] 1.01 | [23] 0.978 | [30] 0.937 | [24] 0.883 | [25] 0.986 | [26] 0.877

CC(=O)c1ccccc1C(=O)c1ccc(C(C)(C)C)cc1
inactive: S. cerevisiae deletion strains, locus YAR019C, strain CDC15, stronger effect = lower value 0.961 | S. cerevisiae deletion strains, locus YBL105C, strain PKC1, stronger effect = lower value 0.961 | S. cerevisiae deletion strains, locus YBR135W, strain CKS1, stronger effect = lower value 0.957 | S. cerevisiae deletion strains, locus YBR136W, strain MEC1, stronger effect = lower value 0.96 | S. cerevisiae deletion strains, locus YBR160W, strain CDC28, stronger effect = lower value 0.959 | S. cerevisiae deletion strains, locus YDL017W, strain CDC7, stronger effect = lower value 0.956 | S. cerevisiae deletion strains, locus YDL028C, strain MPS1, stronger effect = lower value 0.961 | [3] 0.95 | S. cerevisiae deletion strains, locus YDL108W, strain KIN28, stronger effect = lower value 0.964 | S. cerevisiae deletion strains, locus YDL132W, strain cdc53, stronger effect = lower value 0.958 | S. cerevisiae deletion strains, locus YDL214C, strain PRR2, stronger effect = lower value 0.969 | S. cerevisiae deletion strains, locus YDR052C, strain DBF4, stronger effect = lower value 0.964 | S. cerevisiae deletion strains, locus YDR054C, strain cdc34, stronger effect = lower value 0.957 | S. cerevisiae deletion strains, locus YDR226W, strain ADK1, stronger effect = lower value 0.96 | S. cerevisiae deletion strains, locus YDR477W, strain SNF1, stronger effect = lower value 0.969 | S. cerevisiae deletion strains, locus YER123W, strain YCK3, stronger effect = lower value 0.982 | S. cerevisiae deletion strains, locus YER133W, strain GLC7, stronger effect = lower value 0.953 | S. cerevisiae deletion strains, locus YFL009W, strain cdc4, stronger effect = lower value 0.953 | S. cerevisiae deletion strains, locus YFL029C, strain CAK1, stronger effect = lower value 0.953 | S. cerevisiae deletion strains, locus YFR003C, strain YPI1, stronger effect = lower value 0.961 | S. cerevisiae deletion strains, locus YFR019W, strain FAB1, stronger effect = lower value 0.981 | S. cerevisiae deletion strains, locus YFR028C, strain CDC14, stronger effect = lower value 0.965 | S. cerevisiae deletion strains, locus YGR040W, strain KSS1, stronger effect = lower value 0.967 | S. cerevisiae deletion strains, locus YGR052W, strain FMP48, stronger effect = lower value 0.992 | S. cerevisiae deletion strains, locus YGR092W, strain DBF2, stronger effect = lower value 0.954 | [7] 0.855 | S. cerevisiae deletion strains, locus YHR079C, strain IRE1, stronger effect = lower value 0.918 | S. cerevisiae deletion strains, locus YHR082C, strain KSP1, stronger effect = lower value 1.07 | S. cerevisiae deletion strains, locus YHR205W, strain SCH9, stronger effect = lower value 1 | S. cerevisiae deletion strains, locus YIL147C, strain SLN1, stronger effect = lower value 0.961 | S. cerevisiae deletion strains, locus YJL095W, strain BCK1, stronger effect = lower value 0.999 | S. cerevisiae deletion strains, locus YJL128C, strain PBS2, stronger effect = lower value 0.918 | S. cerevisiae deletion strains, locus YJL157C, strain FAR1, stronger effect = lower value 0.984 | S. cerevisiae deletion strains, locus YJR016C, strain ILV3, stronger effect = lower value 0.969 | S. cerevisiae deletion strains, locus YJR066W, strain TOR1 (second series), stronger effect = lower value 0.989 | S. cerevisiae deletion strains, locus YJR066W, strain TOR1, stronger effect = lower value 1.04 | S. cerevisiae deletion strains, locus YKL048C, strain ELM1, stronger effect = lower value 0.939 | S. cerevisiae deletion strains, locus YKL067W, strain YNK1, stronger effect = lower value 0.967 | S. cerevisiae deletion strains, locus YKL101W, strain HSL1, stronger effect = lower value 0.976 | S. cerevisiae deletion strains, locus YKL193C, strain SDS22, stronger effect = lower value 0.961 | S. cerevisiae deletion strains, locus YKL203C, strain TOR2, stronger effect = lower value 0.989 | S. cerevisiae deletion strains, locus YLR133W, strain CKI1, stronger effect = lower value 0.986 | S. cerevisiae deletion strains, locus YLR403W, strain SFP1, stronger effect = lower value 0.985 | S. cerevisiae deletion strains, locus YML070W, strain DAK1, stronger effect = lower value 0.953 | S. cerevisiae deletion strains, locus YMR001C, strain CDC5, stronger effect = lower value 0.959 | S. cerevisiae deletion strains, locus YMR205C, strain PFK2 (second series), stronger effect = lower value 0.981 | S. cerevisiae deletion strains, locus YMR277W, strain FCP1, stronger effect = lower value 0.963 | S. cerevisiae deletion strains, locus YNL006W, strain LST8, stronger effect = lower value 0.954 | S. cerevisiae deletion strains, locus YNL020C, strain ARK1, stronger effect = lower value 0.99 | S. cerevisiae deletion strains, locus YNL161W, strain CBK1, stronger effect = lower value 0.959 | S. cerevisiae deletion strains, locus YNL183C, strain NPR1, stronger effect = lower value 1 | S. cerevisiae deletion strains, locus YNL207W, strain RIO2, stronger effect = lower value 0.958 | S. cerevisiae deletion strains, locus YNL222W, strain SSU72, stronger effect = lower value 0.966 | S. cerevisiae deletion strains, locus YNL307C, strain MCK1 (second series), stronger effect = lower value 0.975 | S. cerevisiae deletion strains, locus YOL078W, strain AVO1, stronger effect = lower value 0.967 | S. cerevisiae deletion strains, locus YOL136C, strain PFK27, stronger effect = lower value 0.98 | S. cerevisiae deletion strains, locus YOR061W, strain CKA2, stronger effect = lower value 0.975 | S. cerevisiae deletion strains, locus YOR119C, strain RIO1, stronger effect = lower value 1.02 | S. cerevisiae deletion strains, locus YOR231W, strain MKK1, stronger effect = lower value 0.949 | S. cerevisiae deletion strains, locus YOR329C, strain SCD5, stronger effect = lower value 0.961 | S. cerevisiae deletion strains, locus YPL031C, strain PHO85, stronger effect = lower value 0.961 | S. cerevisiae deletion strains, locus YPL153C, strain RAD53, stronger effect = lower value 0.953 | S. cerevisiae deletion strains, locus YPL204W, strain HRR25, stronger effect = lower value 0.96 | S. cerevisiae deletion strains, locus YPL209C, strain IPL1, stronger effect = lower value 0.959 | S. cerevisiae deletion strains, locus YPR025C, strain CCL1, stronger effect = lower value 0.96 | S. cerevisiae deletion strains, locus YPR106W, strain ISR1, stronger effect = lower value 0.969 | S. cerevisiae deletion strains, locus YPR111W, strain DBF20, stronger effect = lower value 0.946 | S. cerevisiae deletion strains, strain NNK1, stronger effect = lower value 0.96 | S. cerevisiae deletion strains, strain TSCII, stronger effect = lower value 0.955
active: S. cerevisiae deletion strains, locus YLR113W, strain HOG1, stronger effect = lower value 0.761 | S. cerevisiae deletion strains, locus YPL256C, strain CLN2, stronger effect = lower value 0.85

— PubChem BioAssay AID1159580 (chemical genetic matrix, 2015)
